# Assay results taken from PubChem BioAssay.
# Activity calls are given as the source filed them.
# Columns and labels:
# [1] = tested on: Human papillomavirus type 1a protein E7 (residues 44-93); assay: HPV1a E7 fragment binders on microarrays, primary screen, biochemical, small-molecule microarray, residues 44-93, 635 nm fluorescence (AID 1108); settings: small-molecule microarray binding, fluorescence 635 nm; higher = more signal;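 also: E7 fragment applied at 1 µg/mL in TBST for 1 h at 4 C; score combines spot fluorescence with its signal to noise ratio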
# [2] = modulators of HCV replicon luciferase signal, primary screen, HCV replication inhibitor project, Huh7 cells, luciferase reporter (AID 1109); settings: 48 h, higher = more signal;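 also: huh7 hepatoma cells harbouring a luciferase neomycin HCV replicon reporter; luciferase luminescence as measure of HCV replicon replication; test concentration not given here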
# [3] = target: Left-right determination factor 2 (Homo sapiens) (UniProt O00292); assay: LEFTY2 binders on small-molecule microarrays, primary screen, biochemical, small-molecule microarray, 635 nm fluorescence scan (AID 1110); settings: LEFTY2 binding, higher = more signal
# Left-right determination factor 2 (Homo sapiens), sequence (O00292 whole entry, looked up): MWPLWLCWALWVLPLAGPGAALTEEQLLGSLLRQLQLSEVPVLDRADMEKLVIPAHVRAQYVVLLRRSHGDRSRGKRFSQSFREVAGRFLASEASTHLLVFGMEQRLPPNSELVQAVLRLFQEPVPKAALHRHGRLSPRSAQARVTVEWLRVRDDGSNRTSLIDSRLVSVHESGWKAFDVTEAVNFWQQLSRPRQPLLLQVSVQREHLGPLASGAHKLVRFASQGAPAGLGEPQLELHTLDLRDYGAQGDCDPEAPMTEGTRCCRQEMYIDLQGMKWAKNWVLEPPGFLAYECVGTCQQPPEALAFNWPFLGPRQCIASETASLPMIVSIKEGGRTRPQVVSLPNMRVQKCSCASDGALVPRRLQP
# [4] = target: Calmodulin-1 (Homo sapiens) (UniProt P0DP23); assay: CALM1 binders on microarrays, EGTA buffer, profiling panel, biochemical, small-molecule microarray, Cy5-labelled CALM1 (AID 1111); settings: Cy5-CALM1 binding fluorescence, higher = more signal;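 also: labelled calmodulin applied in Tris saline Tween buffer holding calcium plus EGTA and DTT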
# [5] = target: Calmodulin-1 (Homo sapiens) (UniProt P0DP23); assay: calcium-bound CALM1 binders on microarrays, profiling panel, artefact control for SMM control-protein annotation, biochemical, small-molecule microarray, Cy5-labelled CALM1, plus calcium (AID 1112); settings: Cy5-CALM1 binding fluorescence, higher = more signal;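 also: score merges spot fluorescence with signal to noise from triplicate slides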
# [6] = small-molecule microarray binders of probe aWnt5a, primary screen, biochemical, biotinylated probe, 635/667 nm fluorescence (AID 1113); settings: higher = more signal;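 also: score merges 667 nm fluorescence intensity with signal-to-noise per printed feature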
# [7] = small-molecule microarray binders of probe aShh, primary screen, biochemical, biotinylated probe, 635/667 nm fluorescence (AID 1114); settings: higher = more signal;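 also: probe is biotin-labelled aShh protein from a stem cell growth factor screen; measures binding of labelled protein to compounds printed on the slide; score merges feature fluorescence at 667 nm with signal-to-noise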
# [8] = small-molecule microarray binders of probe aNog, primary screen, biochemical, biotinylated probe, 635/667 nm fluorescence (AID 1115); settings: higher = more signal;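 also: probe is biotinylated aNog protein used at 0.15 µg/mL for 1 h at 4 C; z-score combines 667 nm fluorescence of each spot with its signal to noise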
# [9] = target: Torsin-1A-interacting protein 1 (Homo sapiens) (UniProt Q5JTV8); assay: LAP1 binders from COS7 cell lysate, primary screen, small-molecule microarray, 635/667 nm fluorescence (AID 1116); settings: COS7-hLAP1 lysate binding, 635 nm fluorescence, higher = more signal
# Torsin-1A-interacting protein 1 (Homo sapiens), sequence (Q5JTV8 whole entry, looked up): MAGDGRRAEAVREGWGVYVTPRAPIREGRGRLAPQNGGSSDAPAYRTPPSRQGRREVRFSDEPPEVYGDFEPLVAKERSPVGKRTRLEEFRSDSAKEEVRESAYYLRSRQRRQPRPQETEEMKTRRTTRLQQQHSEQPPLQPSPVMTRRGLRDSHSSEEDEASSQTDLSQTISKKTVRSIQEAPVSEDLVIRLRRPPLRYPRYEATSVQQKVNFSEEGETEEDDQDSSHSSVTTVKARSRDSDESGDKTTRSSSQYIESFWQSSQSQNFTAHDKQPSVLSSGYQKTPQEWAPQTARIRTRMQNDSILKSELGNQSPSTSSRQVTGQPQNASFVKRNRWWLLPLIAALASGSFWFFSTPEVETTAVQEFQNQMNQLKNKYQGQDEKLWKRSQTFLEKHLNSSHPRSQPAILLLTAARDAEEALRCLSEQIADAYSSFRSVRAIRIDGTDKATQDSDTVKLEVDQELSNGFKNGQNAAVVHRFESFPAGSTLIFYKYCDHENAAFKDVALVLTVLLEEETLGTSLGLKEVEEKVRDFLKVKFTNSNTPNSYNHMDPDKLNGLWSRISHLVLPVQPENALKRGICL
# [10] = target: Alpha-bungarotoxin (Bungarus multicinctus) (UniProt P60615); assay: alpha-bungarotoxin binders on microarray, profiling panel, artefact control for SMM control protein annotation, biochemical, small-molecule microarray, Alexa647 label, 635/667 nm fluorescence (AID 1117); settings: alpha-BTX-A647 binding fluorescence, higher = more signal
# Alpha-bungarotoxin (Bungarus multicinctus), sequence (P60615 whole entry, looked up): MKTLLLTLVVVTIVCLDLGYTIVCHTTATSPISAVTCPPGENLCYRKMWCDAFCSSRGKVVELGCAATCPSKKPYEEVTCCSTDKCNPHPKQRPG
# Albumin (Bos taurus) = Albumin (Bos taurus) (UniProt P02769); assay: bovine serum albumin binders on microarray, profiling panel, artefact control for SMM control protein annotation, biochemical, small-molecule microarray, Alexa647 label, 635/667 nm fluorescence (AID 1118); settings: BSA-A647 binding, fluorescence 635 nm, higher = more signal;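 also: score merges 667 nm emission intensity and signal-to-noise per printed compound spot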
# Albumin (Bos taurus), sequence (P02769 whole entry, looked up): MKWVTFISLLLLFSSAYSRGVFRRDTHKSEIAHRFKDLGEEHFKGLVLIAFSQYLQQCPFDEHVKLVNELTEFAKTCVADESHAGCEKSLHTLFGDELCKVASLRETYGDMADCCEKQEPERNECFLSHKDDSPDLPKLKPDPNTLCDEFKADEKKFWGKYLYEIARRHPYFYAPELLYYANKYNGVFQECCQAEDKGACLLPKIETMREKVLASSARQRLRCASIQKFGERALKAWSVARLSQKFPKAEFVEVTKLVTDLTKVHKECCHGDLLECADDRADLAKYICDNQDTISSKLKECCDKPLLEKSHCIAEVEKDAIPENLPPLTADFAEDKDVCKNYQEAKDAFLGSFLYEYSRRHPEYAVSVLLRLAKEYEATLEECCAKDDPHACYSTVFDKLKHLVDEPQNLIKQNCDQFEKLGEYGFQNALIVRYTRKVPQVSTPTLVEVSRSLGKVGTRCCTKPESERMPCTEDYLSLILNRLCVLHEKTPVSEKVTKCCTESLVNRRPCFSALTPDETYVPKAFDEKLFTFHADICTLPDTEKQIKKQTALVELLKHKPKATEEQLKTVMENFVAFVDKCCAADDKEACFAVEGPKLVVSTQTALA
# [11] = small-molecule microarray binders of probe aXIP, primary screen, biochemical, NeuroSMM set, 635/667 nm fluorescence (AID 1119); settings: higher = more signal, called active from +8 up or from −8 down;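 also: probe is the protein aXip251-270 applied at 1 µg/mL to compound-printed slides; binding of probe to printed compounds measured as 667 nm fluorescence plus signal to noise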
# [12] = small-molecule binders of probe aNOTCH3, primary screen, biochemical, small-molecule microarray, 635/667 nm fluorescence (AID 1120); settings: higher = more signal;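 also: probe is a biotin-tagged antibody raised against NOTCH3 rather than NOTCH3 protein; score merges spot fluorescence near 667 nm with spot signal to noise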
# [13] = small-molecule binders of probe aNOTCH2, primary screen, biochemical, small-molecule microarray, 635/667 nm fluorescence (AID 1121); settings: higher = more signal;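 also: score merges feature fluorescence read at 667 nm with its signal to noise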
# [14] = target: Carbonic anhydrase 2 (Homo sapiens) (UniProt P00918); assay: CAII small-molecule binders, profiling panel, biochemical, small-molecule microarray, Alexa647-labelled CAII (AID 1122); settings: CAII-A647 binding fluorescence, higher = more signal
# [15] = COS7 lysate on small-molecule microarray, probe aHis, 635 nm (AID 1123); settings: COS7 cell lysate, fluorescence, higher = more signal;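 also: z-score combines 667nm fluorescence intensity with signal-to-noise per printed compound spot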
# [16] = compound binding in COS7 lysate, probe aLAP1, primary screen, cell lysate, small-molecule microarray (AID 1124); settings: probe aLAP1, fluorescence, higher = more signal;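 also: lysate comes from COS7 cells expressing LAP1 and is applied at 0.3 µg/mL; score merges spot fluorescence near 667 nm with signal-to-noise over triplicate slides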
# Sam68 (KHDRBS1) = assay: Sam68 small-molecule binders, primary screen, biochemical, small-molecule microarray, 635 nm fluorescence (AID 1125); settings: small-molecule microarray binding, higher = more signal;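 also: score merges 667 nm channel intensity with signal to noise over triplicate slides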
# [17] = tested on: Chordin-like protein 2 (CHRDL2); assay: CHRDL2 small-molecule binders, primary screen, biochemical, small-molecule microarray, 635 nm fluorescence (AID 1126); settings: small-molecule microarray binding, fluorescence 635 nm; higher = more signal;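 also: printed compound slides probed with Chrdl2 protein at 4 µg/mL for 1 h at 4 C; score merges 667 nm emission intensity with signal to noise over three replicate slides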
# [18] = target: Concanavalin-A (Canavalia ensiformis) (UniProt P02866); assay: ConA small-molecule binders, primary screen, artefact control for SMM control protein annotation, biochemical, small-molecule microarray, Alexa647 label, 635 nm (AID 1127); settings: ConA-A647 binding fluorescence, higher = more signal;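 also: z combines 667 nm emission intensity with signal-to-noise across three replicate slides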
# Concanavalin-A (Canavalia ensiformis), sequence (P02866 whole entry, looked up): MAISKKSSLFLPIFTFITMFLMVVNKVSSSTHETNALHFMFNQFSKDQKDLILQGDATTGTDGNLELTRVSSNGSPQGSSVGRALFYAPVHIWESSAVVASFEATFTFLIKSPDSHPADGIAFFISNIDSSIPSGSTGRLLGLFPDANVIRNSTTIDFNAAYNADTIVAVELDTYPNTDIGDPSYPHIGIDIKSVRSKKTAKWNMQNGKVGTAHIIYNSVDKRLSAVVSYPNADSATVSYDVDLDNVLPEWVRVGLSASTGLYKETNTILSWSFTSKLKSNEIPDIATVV
structure (smiles),measurement,setting,value
O=C1O[C@@H](c2ccccc2)[C@@H](c2ccccc2)N2[C@@H](c3ccc(O)cc3)[C@]3(C(=O)Nc4ccc(C#CCCO)cc43)[C@@H](C(=O)O)[C@H]12,composite z-score,[1],0.449
same,z-score,[2],0.386
same,composite z-score,[3],-0.233
same,composite z-score,[4],2.19
same,composite z-score,[5],0.933
same,composite z-score,[6],0.485
same,composite z-score,[7],0.86
same,composite z-score,[8],2.63
same,composite z-score,[9],1.66
same,composite z-score,[10],2.14
same,composite z-score,Albumin (Bos taurus),0.323
same,composite Z-score,[11],0.674 (inactive)
same,composite z-score,[12],1.05
same,composite z-score,[13],0.734
same,composite z-score,[14],0.653
same,composite z-score,[15],2.34
same,composite z-score,[16],0.734
same,composite z-score,Sam68 (KHDRBS1),0.872
same,composite z-score,[17],0.434
same,composite z-score,[18],1.03
C=CCN1Cc2ccccc2C[C@@]2(COC(c3ccc(OCCCO)cc3)=N2)C1=O,composite z-score,[1],1.42
same,z-score,[2],-0.908
same,composite z-score,[3],0.588
same,composite z-score,[4],0.175
same,composite z-score,[5],-0.583
same,composite z-score,[6],0.0633
same,composite z-score,[7],0.13
same,composite z-score,[8],0.373
same,composite z-score,[9],1.33
same,composite z-score,[10],0.34
same,composite z-score,Albumin (Bos taurus),-0.476
same,composite Z-score,[11],0.0425 (inactive)
same,composite z-score,[12],0.0596
same,composite z-score,[13],0.0965
same,composite z-score,[14],0.598
same,composite z-score,[15],2.14
same,composite z-score,[16],0.547
same,composite z-score,Sam68 (KHDRBS1),0.811
same,composite z-score,[17],1.12
same,composite z-score,[18],0.85
CC(C)N1C(=O)c2ccccc2[C@](C)(C(=O)NCCCN(C)C)[C@@H]1c1ccc(CO)cc1,composite z-score,[1],-0.0305
same,z-score,[2],-0.104
same,composite z-score,[3],-0.553
same,composite z-score,[4],0.0958
same,composite z-score,[5],-0.0609
same,composite z-score,[6],-0.152
same,composite z-score,[7],-0.214
same,composite z-score,[8],-0.546
same,composite z-score,[9],4.42
same,composite z-score,[10],1.28
same,composite z-score,Albumin (Bos taurus),0.222
same,composite Z-score,[11],-0.264 (inactive)
same,composite z-score,[12],-0.149
same,composite z-score,[13],-0.0903
same,composite z-score,[14],0.526
same,composite z-score,[15],1.45
same,composite z-score,[16],1.01
same,composite z-score,Sam68 (KHDRBS1),-0.283
same,composite z-score,[17],-0.85
same,composite z-score,[18],-1.41
